Bioassay records deposited in PubChem BioAssay by National Center for Advancing Translational Sciences (NCATS).
PLK1 PBD block: inhibitors of human PLK1 polo-box domain binding | P53350 | Plk1 PBD binding of FITC phosphopeptide, fluorescence polarization | Potency, µM, without a hit: max response, negative = inhibition, most hits filed as inhibitors | hit rate 2.8% among 360,000 | AID 720504; also: potency is read from the fitted curve at half-maximal effect; series mostly up to about 57 µM; % is scaled to controls: 0 for no effect and ±100 for the full control effect; nearly all actives have a fitted effect of over 65% in size
Target sequence (P53350 whole entry, looked up, the tested form may be a part): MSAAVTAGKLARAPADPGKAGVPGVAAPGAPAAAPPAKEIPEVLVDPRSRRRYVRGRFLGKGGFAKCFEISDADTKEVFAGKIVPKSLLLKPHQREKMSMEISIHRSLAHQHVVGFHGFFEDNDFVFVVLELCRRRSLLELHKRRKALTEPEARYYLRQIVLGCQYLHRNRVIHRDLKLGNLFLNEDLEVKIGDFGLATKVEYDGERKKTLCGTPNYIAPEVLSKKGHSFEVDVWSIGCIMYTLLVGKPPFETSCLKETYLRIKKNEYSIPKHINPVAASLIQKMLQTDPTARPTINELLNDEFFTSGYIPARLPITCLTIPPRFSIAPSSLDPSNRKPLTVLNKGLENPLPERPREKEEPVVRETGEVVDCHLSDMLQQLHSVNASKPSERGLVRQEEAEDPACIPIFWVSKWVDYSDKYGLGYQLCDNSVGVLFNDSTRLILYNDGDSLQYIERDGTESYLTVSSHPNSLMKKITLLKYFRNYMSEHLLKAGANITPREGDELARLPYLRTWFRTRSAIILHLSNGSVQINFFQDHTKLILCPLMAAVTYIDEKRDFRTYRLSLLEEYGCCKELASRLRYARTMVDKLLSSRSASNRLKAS
KAT2A inh: GCN5L2 (KAT2A) acetyltransferase inhibition | AID 504327 | GCN5L2 HAT assay, ThioGlo1 CoA-SH fluorescence | Q92830 | hit rate 0.21% among 390,000 | Potency, µM (highest dose often 58.9 µM), without a hit: at the top dose activity change, negative = inhibition, most hits filed as inhibitors; also: potency is read from the fitted curve at half-maximal effect; % is scaled to controls: 0 for no effect and ±100 for the full control effect
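Titration-based screen in which CoA formation is detected via maleimide probe ThioGlo1 (50uM) turning fluorescent on thiol reaction; substrates H3(1-25) 75uM and acetyl-CoA 70uM, GCN5L2 20nM, 20 min incubation at room temperature.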
GLS inhibitor: glutaminase GLS (human) inhibition. O94925. Potency, µM (top dose mostly 45.5 µM), inactives show top-dose activity change, negative = inhibition, usual class: inhibitors. hit rate 0.21% among 410,000. GLS enzymatic activity, qHTS titration; also: potency is read from the fitted curve at half-maximal effect; % is scaled to controls: 0 for no effect and ±100 for the full control effect
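Assay buffer: 45 mM KH2PO4 pH 8.2, 0.02% Tween-20. hKGA acts on L-glutamine (1 mM solution added); product glutamate is reported by an oxidase/peroxidase Amplex Red coupling, with fluorescence taken at baseline and 30 min.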
VDR inh: inhibitors of human vitamin D receptor. Potency, µM, without a hit: max response, negative = inhibition, usual class: inhibitors. P11473. AID 504847. hit rate 0.93% among 400,000. VDR-SRC2-3 peptide fluorescence polarization, 2 h; also: potency is read from the fitted curve at half-maximal effect; % is scaled to controls: 0 for no effect and ±100 for the full control effect
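The screen uses fluorescence polarization to detect compounds that interfere with recruitment of the SRC2-3 coactivator peptide to VDR; plates are read after 2 h at room temperature.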
PI4K2A inh: blocks human PI4K2A kinase activity | hit rate 0.13% among 420,000 | AID 1346378 | activity change, negative = inhibition, % at 76.9 µM | purified PI4K2A, ADP-Glo luminescence, 1 h; hits give low values | Q9BTU6; in the data active = activity change below about -50%; inconclusive = mostly about -30% to -49%;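 also: -100% = wells without enzyme as full effect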
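Compounds are screened against recombinant PI4K2A using PI as substrate and ATP, the latter dispensed at 300 microM. Reactions run one hour at ambient temperature before ADP-Glo detection; full inhibition defined by wells lacking enzyme.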
VDR confirm: inhibits human vitamin D receptor, primary hit validation | shares compounds with VDR inh | VDR-coactivator inhibition assay, qHTS confirmation | Potency, µM, usual class: inhibitors | hit rate 89% among 840 | AID 602199; also: potency is read from the fitted curve at half-maximal effect
VDR FP fluor: confirmation of human VDR-coactivator binding inhibitors, fluorescein label | AID 602200 | VDR-coactivator binding, fluorescein fluorescence polarization | hit rate 48% among 840 | Potency, µM (titrated, usually from 57.1 µM), for the others: at the highest dose activity change, negative = inhibition, usual class: inhibitors | shares compounds with VDR inh; also: potency is read from the fitted curve at half-maximal effect
VDR bla reporter: confirmation of human vitamin D receptor inhibitors in reporter cells; shares compounds with VDR inh; VDR beta-lactamase reporter cells, FRET ratio; cells co-treated with VDR agonist LG190178; Potency, µM (doses to about 46.1 µM), for inactives: top-dose activity change, negative = inhibition, usual class: inhibitors; hit rate 23% among 840; also: potency is read from the fitted curve at half-maximal effect; % is scaled to controls: 0 for no effect and ±100 for the full control effect
VDR cytotox: cytotoxic in counter-screen for VDR inhibitors | shares compounds with VDR inh | cytotoxicity counter-screen, cell viability, qHTS | hit rate 18% among 840 | AID 602204 | Potency, µM (series often up to 48.3 µM), inactives show top-dose activity change, negative = cytotoxicity, hits mostly cytotoxic;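 also: potency is read from the fitted curve at half-maximal effect; plate controls were DMSO for no effect and high-concentration cycloheximide for full effect; nearly all actives have a fitted effect of over 75% in size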
Numbers without * were called inactive; ? = inconclusive; / = no result shown; [ ] = remark or other dose. An excerpt weighted towards active compounds, which were near 3.1% of everything screened. Unless noted, calls follow the shape of the dose curve; as a rule, active = well fitted curve in the direction sought with a large enough effect; inconclusive = small, poorly fitted or top-dose-only effect, or another doubt; inactive = no such curve, though single readings can be large; an effect the other way counts as inactive or inconclusive.

SMILES	PLK1 PBD block	KAT2A inh	GLS inhibitor	VDR inh	PI4K2A inh	VDR confirm	VDR FP fluor	VDR bla reporter	VDR cytotox
Cc1nnc(Sc2cc(NCCCO)c([N+](=O)[O-])c3nonc23)s1	5.3µM*	-25%	?	45µM*	?	13*	11µM*	?	?
O=C(CCN1CCN(c2ccc([N+](=O)[O-])cc2)CC1)c1ccc(Cl)cc1	?	-1%	-10%	25µM*	15	27*	13µM*	12%	?
COc1cc([N+](=O)[O-])ccc1-c1ccc(/C=C2\C(=O)ON=C2c2ccccc2)o1	2.7µM*	/	30%	?	-7	2.5*	1.8µM*	?	?
O=C(Nc1ccc2c(c1)OCO2)OC1CCC12CCCCC2 (centres undefined)	/	/	/	/	-3	/	/	/	/
CS(=O)(=O)c1ccc(C(=O)OCc2nnc(-c3ccc(Cl)cc3)o2)cc1[N+](=O)[O-]	-25%	-2%	7%	25µM*	4	5.6*	2.2µM*	15µM*	?
Cc1ccc(-n2c(SCc3cccc4ccccc34)nnc2-c2ccccn2)cc1	/	/	/	/	-1	/	/	/	/
CC(C)(C)c1ccc(-n2nc(C#N)c(Cl)cc2=O)cc1	?	-4%	-6%	?	52	7.9*	8.9µM*	2.6µM*	?
CCOC(=O)COc1ccc(/C=C/[N+](=O)[O-])c(OCC(=O)OCC)c1	?	22%	?	13µM*	-9	6.7*	?	?	13µM*
Cc1ccc(N2NC(=O)/C(=C\c3cc4c(cc3[N+](=O)[O-])OCO4)C2=O)cc1C	9.5µM*	-18%	?	50µM*	-4	12*	?	?	-22%
Nc1ccc(Br)c2c1C(=O)c1ccccc1C2=O	-27%	?	-2%	-8%	4	/	/	/	/
CN1CCN(/C=N/c2sc3c(c2C#N)CCCCC3)CC1	-9%	-3%	12%	-10%	-26	/	/	/	/
N[C@H](C(=O)O)[C@@H](O)c1ccc(O)c(O)c1	/	/	/	/	-12	/	/	/	/
N#CC1=C(N)C(C#N)(C#N)C(c2cccnc2)C2CC(c3ccccc3)CC=C12 (centres undefined)	27µM*	-5%	3%	25µM*	-2	?	8.9µM*	?	-16%
CC1(OC(=O)C2CCCC2)C(=O)C=C2C=C(c3ccsc3)N(CCc3c[nH]c4ccccc34)C=C2C1=O (centres undefined)	-19%	0%	-2%	?	-7	?	?	10%	34%
CC(=O)N1c2cc(S(=O)(=O)N3CCN(c4ccccc4F)CC3)c(Br)cc2CC1C (centres undefined)	/	/	/	/	2	/	/	/	/
COc1ccc2c(c1)Cc1sc(NC(=O)c3cccc(C)c3)nc1-2	/	-15%	9%	20µM*	-54*	7.1*	7.1µM*	?	?
O=c1cc(-c2ccc(O)cc2)oc2cc(OC3OC(CO)C(O)C(O)C3O)c(C3OC(CO)C(O)C(O)C3O)c(O)c12 (centres undefined)	/	-13%	/	1%	/	/	/	/	/
CCCCn1c(=O)[nH]c(=O)c2c1nc(CN1C(=O)c3ccccc3S1(=O)=O)n2CCC	-5%	-3%	-8%	20%	-7	/	/	/	/
Cc1ccc(C(=O)c2coc3c2C(=O)C(=O)c2ccccc2-3)cc1	?	-7%[0.501 µM]	-2%	7.1µM*	-7	4.7*	?	-22%	?
O=C(/C=C/c1cc(Br)ccc1O)c1ccco1	27µM*	-2%	41%	25µM*	1	27*	?	?	?
CC[C@@H]([C@H](C)O)n1ncn(-c2ccc(N3CCN(c4ccc(OCC5CO[C@@](Cn6cncn6)(c6ccc(F)cc6F)C5)cc4)CC3)cc2)c1=O (some centres undefined)	/	/	3%	/	/	/	/	/	/
O=S1(=O)c2ccc(N3CCC[C@H]3CO)cc2OCCCN1C1CC1	/	/	/	/	2	/	/	/	/
